# Measurements taken from PubChem BioAssay (Tox21).
# Inconclusive results are not listed. Where a call stands in place of a potency, no number is given. A number with no mark means an inactive call. Calls of active or inactive are those of the source. The call rests on the fitted dose curve.
# Target: Thyrotropin receptor (Homo sapiens) (UniProt P16473)
# Test: qHTS assay to identify small molecule antagonists of the thyroid stimulating hormone receptor (TSHR) signaling pathway (AID 1259385); further: nearly all actives have a fitted effect of over 20% in size
# Conditions: TSHR-HEK293 cAMP HTRF, TSH-stimulated antagonist mode; series mostly up to 92.4 µM
# Text: U.S. Tox21 Program National Center for Advancing Translational Sciences [NCATS] NIH Chemical Genomics Center [NCGC] U.S. Environmental Protection Agency [EPA] National Institutes of Environmental Health Sciences [NIEHS] National Toxicology Program [NTP] U.S. Food and Drug Administration [FDA] Tox21 Assay Overview: TSHR is the receptor for thyrotropin (thyroid stimulating hormone or TSH), a member of the glycoprotein hormone family. TSH is released by the anterior pituitary gland and is the main regulator of thyroid gland growth and development. Upon binding circulating thyrotropin, a G-protein signal cascade activates adenylyl cyclase and […] cAMP concentration is increased. cAMP is a key second messenger involved extensively in cellular signal transduction pathways associated with the majority of G-protein coupled receptors (GPCRs). The activation of these GPCRs by neurotransmitters, lipids, nucleotides, peptides and hormones results in the activation or the inhibition of plasma membrane-bound adenylate cyclase through heterotrimeric G-proteins. A cell-based TSHR assay can be used to screen chemical compounds that modulate TSHR either in agonist or antagonist mode.
# Tox21 Assay Protocol Summary: TSHR-Hek293 cells were dispensed at 800 cells/4uL/well in 1536-well white plates using a Multidrop dispenser. After the assay plates were incubated at a 37C/5% CO2 incubator for 18 hrs, 23 nL of compounds dissolved in DMSO, positive controls or DMSO only was transferred to the assay plate by a pin tool, followed by 1 ul medium containing Ro20-1724. For the antagonist mode screening, 1 uL of TSH was added on the top of the cell/compound mixtures to achieve a final agonist concentration of 1.5 ng/mL. After 30 min of incubation at room temperature, 2.5 ul/well of cAMP-d2 and 2.5 ul/well of anti-cAMP-cryptate were added respectively into the assay plates using a Flying Reagent Dispenser. The plates were incubated at room temperature for 1 hr. The fluorescence intensity in the plates was measured using an Envision plate reader. Each test compound was measured at 15 concentrations and in triplicates.
# Thyrotropin receptor (Homo sapiens), sequence (P16473 whole entry, looked up): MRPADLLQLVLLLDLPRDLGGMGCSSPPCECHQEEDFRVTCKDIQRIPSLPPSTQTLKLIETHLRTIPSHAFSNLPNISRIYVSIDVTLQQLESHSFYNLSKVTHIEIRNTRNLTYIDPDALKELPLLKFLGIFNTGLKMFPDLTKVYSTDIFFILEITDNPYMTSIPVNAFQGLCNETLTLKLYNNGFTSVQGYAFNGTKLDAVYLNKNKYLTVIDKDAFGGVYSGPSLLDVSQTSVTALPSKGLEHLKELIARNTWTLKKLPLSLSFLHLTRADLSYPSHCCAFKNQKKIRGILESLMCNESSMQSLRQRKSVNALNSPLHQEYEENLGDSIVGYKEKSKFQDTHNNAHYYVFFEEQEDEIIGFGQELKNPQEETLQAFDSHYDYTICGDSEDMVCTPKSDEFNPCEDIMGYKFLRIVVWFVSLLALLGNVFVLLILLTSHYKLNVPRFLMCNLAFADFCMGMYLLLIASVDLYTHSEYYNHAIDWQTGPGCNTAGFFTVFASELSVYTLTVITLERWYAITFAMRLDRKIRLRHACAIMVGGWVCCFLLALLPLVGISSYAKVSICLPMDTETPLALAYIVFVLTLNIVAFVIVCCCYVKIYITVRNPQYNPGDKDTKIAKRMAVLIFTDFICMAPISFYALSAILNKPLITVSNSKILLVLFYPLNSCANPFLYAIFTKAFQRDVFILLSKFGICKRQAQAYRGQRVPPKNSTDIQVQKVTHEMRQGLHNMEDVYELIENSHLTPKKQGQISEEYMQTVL
Structure (SMILES),Potency,"activity change, negative = inhibition"
O=Cc1ccc2c(c1)OCO2,inactive,
CO[C@@H]1[C@H](OC(=O)NC(=O)CCl)CC[C@]2(CO2)[C@H]1[C@@]1(C)O[C@@H]1CC=C(C)C,,0.358% [at 19 µM]
COc1cc(CC(C)N)cc2c1OCO2 (stereo not given),inactive,
N#Cc1ccc(Cl)cc1,inactive,
O=C(O)C1(c2ccc3c(c2)OC[C@H](Cc2ccc(-c4ccccc4)cc2)[C@H]3O)CCCC1,inactive,
COCCOCCO,inactive,
Sc1ccccc1Cl,inactive,
COP(=S)(OC)Oc1ccc([N+](=O)[O-])cc1Cl,inactive,
Cc1c(F)c(F)c(COC(=O)C2C(/C=C(\Cl)C(F)(F)F)C2(C)C)c(F)c1F (stereo not given),inactive,
CC(Cl)Cl,inactive,
COc1nn(C(=O)NS(=O)(=O)c2ccccc2OC(F)(F)F)c(=O)n1C,inactive,
O=C1C(=O)c2cccc3cccc1c23,inactive,
O=NN1CCCCCC1,inactive,
CCCCN=C=O,inactive,
Nc1nc(N)nc(N)n1,inactive,
CCCCCCCCOC(=O)c1ccc(C(=O)OCCCCCCCC)c(C(=O)OCCCCCCCC)c1,inactive,
CCC(Br)(CC)C(=O)NC(N)=O,inactive,
N#CCC#N,inactive,
CCOc1nc(F)cc2nc(S(=O)(=O)Nc3c(Cl)cccc3Cl)nn12,inactive,
COP(=S)(OC)Oc1cc(Cl)c(I)cc1Cl,inactive,

Structure (SMILES),Potency,"activity change, negative = inhibition"
CCCN(CC1CC1)c1c([N+](=O)[O-])cc(C(F)(F)F)cc1[N+](=O)[O-],inactive,
C[C@@H]1CC[C@H]2[C@@H](C)C(=O)O[C@@H]3O[C@@]4(C)CC[C@@H]1[C@]32OO4,inactive,
O=C(O)C(F)(F)C(F)(F)C(F)(F)C(F)(F)C(F)(F)C(F)(F)C(F)(F)C(F)(F)C(F)(F)F,inactive,
Brc1ccccc1,inactive,
CC1Sc2c(C(=O)O)c(=O)c3cc(F)c(N4CCNCC4)cc3n21 (stereo not given),inactive,
BrCCCCBr,inactive,
COC(C)(C)CCC[C@H](C)C/C=C/C(C)=C/C(=O)OC(C)C,inactive,
CC(C)(CCl)C(=O)Cl,inactive,
ClCC(Br)CBr (stereo not given),inactive,
CC(C)=CCOc1c2occc2cc2ccc(=O)oc12,inactive,
CNP(=O)(OC)Oc1ccc(C(C)(C)C)cc1Cl (stereo not given),inactive,
c1ccc(C2CC2)c(OCC2=NCCN2)c1,inactive,
Clc1cccc(SC2CCNCC2)n1,inactive,
CC(=O)[C@H]1CC[C@H]2[C@@H]3CC[C@H]4C[C@](C)(O)CC[C@]4(C)[C@H]3CC[C@]12C,inactive,
CC1(C)CCC(Cc2ccc(Cl)cc2)C1(O)Cn1cncn1 (stereo not given),inactive,
Cc1ccc(N)cc1C,inactive,
c1ccc(CN2CCNCC2)cc1,inactive,
CC(C)(C)C(O)C(Oc1ccc(Cl)cc1)n1cncn1 (stereo not given),inactive,
Cc1ccc2ccccc2c1,inactive,
CCCC(=O)Cl,inactive,
